Measurements as given in PubChem BioAssay.
The source made the active and inactive calls. Unless noted, how the calls were made is not given here.

Legend:
[1] = A549 cell viability effects, profiling panel, calcein-AM fluorescence, 48 h, basal (AID 1162); conditions: higher = more signal; further: test concentration not given here
[2] = adipocyte viability effects, profiling panel, cell-based, 3T3-L1 adipocytes, calcein-AM fluorescence, 48 h, basal (AID 1163); conditions: 3T3-L1 adipocytes viability, higher = more signal; further: test concentration not given here
[3] = HepG2 cell viability effects, profiling panel, calcein-AM fluorescence, 48 h, basal (AID 1164); conditions: higher = more signal; further: test concentration not given here
[4] = MM1S cell viability effects, profiling panel, calcein-AM fluorescence, 48 h, basal (AID 1165); conditions: higher = more signal;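 further: viability of MM1S multiple myeloma cells under basal unstimulated conditions; test concentration not given here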
[5] = basal RPMI8226 viability, no added stimulus, profiling panel, cell-based, calcein-AM fluorescence, 48 h, PK04 Diversity Set (AID 1166); conditions: RPMI8226 myeloma viability, higher = more signal;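 further: cells grown under basal conditions without added stimulus; test concentration not given here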
[6] = basal HepG2 mitochondrial membrane potential changes, profiling panel, cell-based, JC-1 fluorescence, 24 h, 100 nL compound (AID 1167); conditions: higher = more signal; further: test concentration not given here
[7] = basal 3T3-L1 adipocyte mitochondrial potential changes, profiling panel, cell-based, JC-1 fluorescence, 3T3-L1 adipocytes, 24 h, 100 nL compound (AID 1168); conditions: JC-1 mitochondrial fluorescence, higher = more signal, called active from +8 up or from −8 down; further: test concentration not given here
[8] = basal RPMI8226 mitochondrial membrane potential changes, profiling panel, cell-based, JC-1 fluorescence, 24 h, 100 nL compound (AID 1169); conditions: RPMI8226 myeloma, JC-1 mitochondrial potential fluorescence, higher = more signal; further: test concentration not given here
[9] = basal MM1S mitochondrial membrane potential changes, profiling panel, cell-based, JC-1 fluorescence, 24 h, 100 nL compound (AID 1170); conditions: higher = more signal; further: test concentration not given here
[10] = A549 lung cancer cell viability effects, profiling panel, resazurin fluorescence, 24 h, PK04 Diversity Set (AID 1171); conditions: higher = more signal, called active from +8 up or from −8 down; further: test concentration not given here
[11] = HepG2 liver cancer cell viability effects, profiling panel, resazurin fluorescence, 24 h, PK04 Diversity Set (AID 1172); conditions: higher = more signal; further: test concentration not given here
[12] = basal S. cerevisiae growth modulation, no modifier, primary screen, OD600, strain BY4716, 24 h, basal condition (AID 1173); conditions: OD600, 24 h, higher = more signal, called active from +8 up or from −8 down
[13] = MM1S myeloma cell viability, profiling panel, resazurin fluorescence, basal, 24 h, PK04 Diversity Set (AID 1174); conditions: higher = more signal, called active from +8 up or from −8 down;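 further: MM1S multiple myeloma cell line; test concentration not given here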
[14] = target: Dihydroorotate dehydrogenase (quinone), mitochondrial (Plasmodium falciparum (isolate 3D7)) (UniProt Q08210); experiment: PfDHODH enzyme inhibitors, primary screen, biochemical, C-terminal His tag, absorbance 600 nm (AID 1175); conditions: DCIP absorbance 600 nm, higher = more signal, called active from +8 up or from −8 down;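 further: recombinant parasite enzyme with a five histidine tag at its C terminus; test concentration not given here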
[15] = P. aeruginosa biofilm formation inhibitors, primary screen, strain PAO1, LB-PBS medium, absorbance 600 nm (AID 1176); further: test concentration not given here; conditions: P. aeruginosa PAO1 growth/biofilm, A600, 12 h; higher = more signal
[16] = S. cerevisiae RM11-1a growth modifiers, primary screen, strain RM11-1a, OD600, basal, 24 h (AID 1177); conditions: OD600, 24 h, higher = more signal, called active from +8 up or from −8 down;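 further: cultures grown under basal conditions with no added stressor; test concentration not given here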
[17] = E. coli acrAB mutant growth effects, primary screen, E. coli filamentation inducers, strain DRC39, OD650, 24 h (AID 1178); conditions: higher = more signal, called active from +8 up or from −8 down;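 further: growth measured as culture turbidity by optical density at 650 nm; test concentration not given here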
[18] = E. coli acrAB mutant growth effects, primary screen, E. coli filamentation inducers, strain DRC39, OD650, 48 h (AID 1179);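 further: screen aims at cell division blockers that make cells filament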; conditions: E. coli DRC39 delta-acrAB growth, higher = more signal, called active from +8 up or from −8 down
[19] = RPMI8226 myeloma cell viability, profiling panel, resazurin fluorescence, basal, 24 h, PK04 Diversity Set (AID 1180); conditions: higher = more signal;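 further: RPMI8826 multiple myeloma cell line at 5000 cells per well; test concentration not given here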
[20] = target: E3 ubiquitin-protein ligase XIAP (Homo sapiens) (UniProt P98170); experiment: XIAP binders, primary screen, biophysical, small-molecule microarray, fluorescence 635 nm (AID 1181); conditions: small-molecule microarray binding, higher = more signal;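 further: score merges 667 nm emission and signal to noise over triplicate slides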
E3 ubiquitin-protein ligase XIAP (Homo sapiens), sequence (P98170 whole entry, looked up): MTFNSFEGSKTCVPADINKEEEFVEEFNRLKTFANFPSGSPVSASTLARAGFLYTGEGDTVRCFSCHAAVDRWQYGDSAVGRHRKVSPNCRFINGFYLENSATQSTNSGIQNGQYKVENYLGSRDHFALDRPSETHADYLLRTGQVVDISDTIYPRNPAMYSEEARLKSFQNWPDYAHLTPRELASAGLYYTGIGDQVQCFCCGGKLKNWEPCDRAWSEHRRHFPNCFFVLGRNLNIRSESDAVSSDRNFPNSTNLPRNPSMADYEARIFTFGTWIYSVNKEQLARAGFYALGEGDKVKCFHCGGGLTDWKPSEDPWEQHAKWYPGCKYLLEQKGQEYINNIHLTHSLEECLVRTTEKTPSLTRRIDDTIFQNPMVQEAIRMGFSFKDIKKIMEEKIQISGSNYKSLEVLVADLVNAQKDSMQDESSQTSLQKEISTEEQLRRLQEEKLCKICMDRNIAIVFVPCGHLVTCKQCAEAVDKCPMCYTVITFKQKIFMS

Dihydroorotate dehydrogenase (quinone), mitochondrial (Plasmodium falciparum (isolate 3D7)), sequence (Q08210 whole entry, looked up): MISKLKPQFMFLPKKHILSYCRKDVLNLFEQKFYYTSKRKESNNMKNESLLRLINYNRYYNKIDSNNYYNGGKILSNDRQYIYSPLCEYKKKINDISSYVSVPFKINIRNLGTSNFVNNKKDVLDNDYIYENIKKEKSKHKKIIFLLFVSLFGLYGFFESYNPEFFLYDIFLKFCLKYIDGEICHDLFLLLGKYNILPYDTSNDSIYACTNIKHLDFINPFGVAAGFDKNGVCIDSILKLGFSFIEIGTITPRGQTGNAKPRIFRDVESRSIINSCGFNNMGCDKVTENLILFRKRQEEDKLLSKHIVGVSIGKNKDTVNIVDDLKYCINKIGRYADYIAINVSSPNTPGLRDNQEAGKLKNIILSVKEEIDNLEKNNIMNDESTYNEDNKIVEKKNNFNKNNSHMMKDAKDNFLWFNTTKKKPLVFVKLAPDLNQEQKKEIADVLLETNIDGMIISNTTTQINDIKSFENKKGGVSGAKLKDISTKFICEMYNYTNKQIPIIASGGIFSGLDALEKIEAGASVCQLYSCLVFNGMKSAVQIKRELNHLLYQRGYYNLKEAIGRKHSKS

Compound | z-score [1] | z-score [2] | z-score [3] | z-score [4] | z-score [5] | z-score [6] | z-score [7] | z-score [8] | z-score [9] | z-score [10] | z-score [11] | z-score [12] | z-score [13] | composite z-score [14] | z-score [15] | z-score [16] | z-score [17] | z-score [18] | z-score [19] | composite z-score [20]
C=CCN1C(=O)[C@@]2(Cc3ccccc3)N=C(c3ccc(OCCCO)cc3)O[C@H]2c2ccccc21 | -1.38 | 1.56 | -1.82 | -2.95 | -3.94 | -2.07 | 1.58 (inactive) | -1.11 | -2.14 | -1.36 (inactive) | -0.406 | -2.11 (inactive) | -2.82 (inactive) | 0.324 (inactive) | 1.39 (inactive) | 0.414 (inactive) | -0.304 (inactive) | -0.239 (inactive) | -4.23 | 0.212
CC(C)NC(=O)[C@@]1(Cc2ccccc2I)c2ccccc2C(=O)N(C2CCCCC2)[C@H]1c1ccc(CO)cc1 | 0.377 | 0.967 | -0.476 | -0.533 | -3.89 | 1.54 | -0.68 (inactive) | -0.941 | -1.36 | 0.778 (inactive) | 0.524 | -0.557 (inactive) | 0.224 (inactive) | -1.45 (inactive) | 0.593 (inactive) | 1.31 (inactive) | 0.545 (inactive) | 0.267 (inactive) | 0.751 | 0.106
COc1ccc(C(=O)Nc2ccc(CN3C(=O)[C@]4(O[C@H](CCn5cc(CCO)nn5)[C@@H]([Si](C)(C)c5ccc(OC)cc5)[C@@H]4C)c4ccccc43)cc2)cc1 | -3.11 | -0.616 | -4.54 | -2.68 | -4.37 | 1.17 | 1.3 (inactive) | -1.1 | -1.8 | -3.05 (inactive) | -2.97 | -5.51 (inactive) | -6.19 (inactive) | 0.597 (inactive) | 0.307 (inactive) | 2.44 (inactive) | 1.09 (inactive) | 0.72 (inactive) | -3.23 | -0.0129
NC(=O)NCC#Cc1ccc2c(c1)[C@]1(C(=O)N2)[C@H](c2ccccc2OCCO)N2[C@H](c3ccccc3)[C@H](c3ccccc3)OC(=O)[C@H]2[C@@H]1C(=O)N1CCN(c2ncccn2)CC1 | -0.525 | 0.932 | 0.238 | 0.147 | 0.598 | -1.48 | 1.08 (inactive) | -0.356 | -0.293 | 0.157 (inactive) | -0.381 | 0.887 (inactive) | -0.17 (inactive) | -0.343 (inactive) | 2.31 (inactive) | 2.03 (inactive) | 1.27 (inactive) | 0.158 (inactive) | 1.19 | -0.178
CCOC(=O)C1=C[C@@H](c2ccccc2)N(S(=O)(=O)c2ccc(C)cc2)[C@H]1c1ccc(F)cc1 | -1.39 | -0.498 | -2.67 | -2.06 | -1.34 | 2.45 | -1.16 (inactive) | -0.118 | -0.00719 | 1.04 (inactive) | -0.296 | 1.87 (inactive) | -0.648 (inactive) | -0.102 (inactive) | 0.216 (inactive) | 2.33 (inactive) | -0.213 (inactive) | -0.283 (inactive) | -2.21 | 0.155
COC(=O)[C@@]1(Cc2ccccc2CN=[N+]=[N-])N=C(c2ccc(OCCCO)cc2)O[C@H]1c1ccccc1N=[N+]=[N-] | -2.1 | 0.0397 | -2.36 | -2.99 | -3.63 | -0.00729 | -0.222 (inactive) | -1.19 | -2.29 | -1.35 (inactive) | -0.806 | 1.49 (inactive) | -3.44 (inactive) | 3.12 (inactive) | 1.69 (inactive) | 2.6 (inactive) | 0.365 (inactive) | -0.762 (inactive) | -3.59 | -0.0095
CCCC=C(CCC)[C@@H](NC(=O)c1ccc(C(F)(F)F)cc1)c1ccccc1 | -0.842 | 0.0679 | -1.59 | -2.51 | -2.58 | -2.98 | -0.208 (inactive) | -0.601 | -1.13 | -0.396 (inactive) | -0.421 | 0.79 (inactive) | -0.507 (inactive) | -3.63 (inactive) | 4.02 (inactive) | 0.513 (inactive) | 0.0948 (inactive) | -0.221 (inactive) | -0.996 | -0.253
COC(=O)Cn1c(C(=O)N2CCCC2)cc2c1C[C@H]1CN(C(=O)c3ccccc3)[C@@](Cc3ccccc3)(C(=O)OC)[C@@H]21 | -0.162 | 0.0052 | 0.513 | 0.875 | -0.256 | 0.876 | 0.385 (inactive) | -0.0618 | -1.25 | 0.359 (inactive) | -0.103 | 1.37 (inactive) | -0.694 (inactive) | 0.0393 (inactive) | 0.619 (inactive) | 0.965 (inactive) | -0.244 (inactive) | 0.172 (inactive) | -1.34 | 0.107
Cc1ccc(S[C@]2(C(=O)NC3CC3)CC(=O)N(Cc3cc(C(F)(F)F)cc(C(F)(F)F)c3)[C@@H]2c2ccc(CO)cc2)cc1 | 0.902 | 1.69 | 0.445 | 0.239 | 0.16 | 0.259 | -0.472 (inactive) | -0.718 | -0.792 | 0.968 (inactive) | 1.1 | -1.03 (inactive) | 0.219 (inactive) | -2.37 (inactive) | 0.214 (inactive) | -0.921 (inactive) | 0.327 (inactive) | 0.561 (inactive) | 1.25 | 0.209
